From PubChem BioAssay AID624304 (Sanford-Burnham Center for Chemical Genomics, 2012)
Out of some 360,000 compounds screened, about 1,800 (0.5%) were called active. For the sample, actives were picked, then their nearest neighbours and some compounds at random. Unmarked numbers belong to inactive results.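 The calls were made as follows: active = interference check ratio from 0.5 to 1.5 plus GFP to RFP signal ratio inhibition reaching or exceeding a fixed threshold (cut at about 30% in these data, passing the limit was not always enough); inactive = the rest.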

Assay: suppressors of acrylamide-induced Pgst-4::GFP reporter in worms, primary screen, SKN-1 inhibitor project, whole organism, uHTS, GFP/RFP fluorescence ratio, strain VP596 (AID 624304)
Conditions: C. elegans VP596 Pgst-4::GFP/RFP ratio, 24 h, at 21.8 µM, stronger effect = higher value

| SMILES | inhibition |
| --- | --- |
| CCn1nccc1C(=O)Nc1ccc(S(=O)(=O)NC23CC4CC(CC(C4)C2)C3)cc1 | 5.56% |
| COc1ccc(-c2csc(Nc3ccccn3)n2)cc1 | 40% (active) |
| Cn1c(-c2ccco2)nc2cc3ccccc3cc21 | 41.7% (active) |
| O=S(=O)(Cc1cc(Cl)nc(-c2cccnc2)n1)c1ccccc1 | -15.6% |
| Oc1ccc(-c2nncn2-c2ccccc2)cc1 | 3.4% |
| Cc1nn(CC#N)c(=O)n1N(C)c1ncc(C(F)(F)F)cc1Cl | -3.68% |
| CC(C=Cc1ccccc1)=NNS(=O)(=O)c1ccc([N+](=O)[O-])cc1 | 21.6% |
| N#Cc1c(C(F)(F)F)cc(-c2ccccc2)nc1SCC(=O)N1CCOCC1 | 2.8% |
| COc1cccc(NC(=O)C(C)Oc2ccccc2)c1 (stereo not drawn) | 51.2% (active) |
| CCCCS(=O)c1snnc1C (stereo not drawn) | 0.19% |
| COCCn1cnc2c1c(=O)n(CC(=O)NN)c(=O)n2Cc1ccccc1 | 5.34% |
| CC(C)(CNCC(O)c1ccccc1)N1CCOCC1 (stereo not drawn) | -7.82% |
| Cc1ccc2c(=O)oc(N(C)C)nc2c1 | 8.34% |
| CC(Oc1ccc(Cl)cc1Cl)C(=O)/C=C/N(C)C (stereo not drawn) | -7.74% |
| CC(C)c1nnc(NC(=O)C2CC(=O)N(CCc3ccc(F)cc3)C2)s1 (stereo not drawn) | -6.45% |
| COc1ccc(S(=O)(=O)NCc2cccnc2)cc1NC(=O)c1ccc(C)cc1 | 22.1% |
| CC(c1cccnc1)N(CCN(C)C)C(=O)Nc1ccc(Cl)c(Cl)c1 (stereo not drawn) | 0.83% |
| CC1=NNC(=O)C1Cc1c(Cl)cccc1Cl (stereo not drawn) | -3.65% |
| COc1ccc(/C=C/C2=CC(C)(C)NC(=S)N2)c(OC)c1 | -2.28% |
| O=C(C1CCN(S(=O)(=O)c2cnc[nH]2)CC1)N1CCN(Cc2ccc3c(c2)OCO3)CC1 | 17.4% |
| COc1ccc(Cc2nnc(NC(=O)c3cc(OC)c(OC)c(OC)c3)s2)cc1OC | -13.7% |
| COc1ccc(OC)c(/C(C)=N\NC(=O)c2cc3cc(Cl)ccc3n2C)c1 | 1.75% |

| SMILES | inhibition |
| --- | --- |
| OCC[C@H]1C[C@H](O)[C@@H](O)[C@]2(CCCCO2)O1 | -7.25% |
| CCCCNC(=O)CSc1nc2ccc(NC(=O)CSc3nnc(COc4ccccc4C)n3C)cc2s1 | 39.2% (active) |
| COCCNC(=O)c1ccc(N2CCC3(CC2)OCCO3)c([N+](=O)[O-])c1 | -6.38% |
| O=C(NCCCN1CCOCC1)C1CCCN(S(=O)(=O)N2CCCCC2)C1 (stereo not drawn) | 6.87% |
| CCOC(=O)c1ccc(NC(=O)c2nc[nH]c2C(=O)N[C@@H](CCCCNC(=O)OC(C)(C)C)C(=O)OC(C)(C)C)cc1 | -1.6% |
| CCOc1ccc(CNC(=O)C2CC(=O)N(C3CCCC3)C2)cc1OC (stereo not drawn) | 8.98% |
| COc1ccccc1C(=O)N(C1=NC(C)CS1)c1ccc(Cl)cc1 (stereo not drawn) | -17.9% |
| O=[N+]([O-])c1ccc2oc(-c3cccc(O)c3)nc2c1 | 17% |
| CC(=O)c1ccc(N2CCN(C(=O)c3ccc(Cl)c(S(=O)(=O)NC4CC4)c3)CC2)c(F)c1 | 14.2% |
| Cc1ccc(C(NC(=O)C2CCN(CCOc3ccc(Cl)cc3Cl)CC2)c2ccccn2)cc1 (stereo not drawn) | -6.91% |
| CCN(CC)S(=O)(=O)c1ccc(N(C)CCc2ccc(OC)c(OC)c2)nc1 | 43% (active) |
| CN(C)/C=N/c1cc(=O)n(C)c(=O)n1CC1CC1 | 8.63% |
| CC/C(=C\c1ccc(Cl)cc1)c1ccncc1 | 57.3% (active) |
| Clc1ccc(Nc2nc(-c3cccs3)cs2)nc1 | 84.2% (active) |
| CCCNC(=O)C1(C)CCN1C(=O)Cc1ccc(-c2ccccc2)cc1 (stereo not drawn) | -5.8% |
| CC1CCN(C(=O)Cn2nnnc2CN2CCOCC2)CC1 | -17.8% |
| COc1cccc(C2SCC(=O)N2c2cccc(C)c2)c1OC (stereo not drawn) | 2.8% |
| CCCCNC(=O)c1onc(CSc2cccc(OC)c2)c1C(=O)O | -12.1% |
| Cc1cc(N=Nc2ccc3ccccc3c2)ccc1O | 44.4% (active) |
| CCN(CC)S(=O)(=O)c1ccc(N(C)Cc2cccc(OC)c2OC)nc1 | 13.3% |
| COc1ccc(-n2nc(C(=O)Nc3cc(OC)c(OC)c(OC)c3)c3ccccc3c2=O)c(OC)c1 | 6.93% |
